{"source": "PubChem BioAssay (NCATS)", "note": "Inconclusive results are not listed. Active and inactive are the calls of the source. Calls come from the whole dose curve; as a rule, active = well fitted curve in the direction sought with a large enough effect in the signal ratio (not every such curve was filed as active); inconclusive = small, poorly fitted or top-dose-only effect, or effect the other way, or a change in a side signal; inactive = no such curve, though single readings can be large or run the other way; the % refers to the signal ratio.", "data": [{"target": "Tyrosine-protein phosphatase non-receptor type substrate 1 (Homo sapiens) + Leukocyte surface antigen CD47 (Homo sapiens) (UniProt P78324+Q08722)", "sequence (P78324 whole entry, looked up)": "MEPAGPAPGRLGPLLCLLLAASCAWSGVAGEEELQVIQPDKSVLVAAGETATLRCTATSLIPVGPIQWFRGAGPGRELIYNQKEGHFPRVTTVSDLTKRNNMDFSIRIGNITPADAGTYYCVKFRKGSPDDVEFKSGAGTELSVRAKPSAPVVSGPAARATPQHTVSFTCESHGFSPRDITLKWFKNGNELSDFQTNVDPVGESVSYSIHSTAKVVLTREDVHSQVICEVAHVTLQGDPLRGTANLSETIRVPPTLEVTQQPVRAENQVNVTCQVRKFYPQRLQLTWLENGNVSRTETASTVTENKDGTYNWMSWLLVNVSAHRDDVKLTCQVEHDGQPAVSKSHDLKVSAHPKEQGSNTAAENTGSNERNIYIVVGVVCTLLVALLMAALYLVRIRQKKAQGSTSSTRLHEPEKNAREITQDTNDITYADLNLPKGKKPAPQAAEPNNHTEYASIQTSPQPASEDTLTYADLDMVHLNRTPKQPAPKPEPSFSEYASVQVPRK", "sequence (Q08722 whole entry, looked up)": "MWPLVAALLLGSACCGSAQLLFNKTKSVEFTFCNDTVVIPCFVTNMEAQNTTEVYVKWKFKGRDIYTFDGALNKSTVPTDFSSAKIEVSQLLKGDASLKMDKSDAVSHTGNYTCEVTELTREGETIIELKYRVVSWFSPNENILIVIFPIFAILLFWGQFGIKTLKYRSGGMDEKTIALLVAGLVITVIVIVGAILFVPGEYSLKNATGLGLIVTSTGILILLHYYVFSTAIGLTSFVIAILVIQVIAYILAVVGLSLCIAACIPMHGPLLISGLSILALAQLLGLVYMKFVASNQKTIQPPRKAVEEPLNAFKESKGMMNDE", "assay": "CD47-SIRPalpha protein protein interaction - HTRF assay qHTS validation (AID 1347058)", "details": "TR-FRET HTRF CD47-His / biotin-SIRPalpha binding, ratio 665/615; series mostly up to 38.3 µM", "source_text": "SIRPalpha is a myeloid cell expressed immunomodulatory receptor that binds the tumor expressed immune checkpoint CD47. Therapeutic disruption of this interaction leads to immune-mediated tumor rejection. This assay was used to quantitate CD47-SIRPalpha binding biochemically and evaluate chemical libraries for novel CD47-SIRPalpha inhibitors. To recapitulate the biological interaction of CD47 and SIRPalpha, we designed expression constructs to produce their recombinant, soluble, extracellular interaction domains. CD47 was produced with an N-terminal 6His tag. SIRPalpha was produced with an N-terminal Avi-Tag for site-specific biotin incorporation. The CD47-SIRPalpha interaction was measured by TR-FRET using affinity tag linked reagents (anti-6His-Eu donor and streptavidin-XL665 acceptor). SIRPalpha without biotin incorporation was used as a positive control inhibitor.\nSEQUENCE No. (e.g., 1, 2, 3, etc.); […] (e.g., Cells, Incubation, Reagent, etc.); VALUE and DESCRIPTION.\n1a. Reagent. 3 uL CD47-His (12.5 nM) and Anti-His Eu Donor reagent (0.7 nM) added to respective wells in Assay buffer; white/solid bottom high base, med bind 1536-well plates (Greiner 789075)\n1b. Reagent. 2 uL Assay buffer negative control for background fluorescence\n2. Reagent. 23 nL library compounds (7-pt, 1:4 intraplate titration series) or DMSO control transferred by Pin Tool\n3. Centrifuge. Centrifuge plate for 30 s at 1000 RPM\n4. Incubation.#Incubate reagents at room temperature for 30 min, protected from light\n5. Reagent. 2 uL SIRPalpha-biotin (100 nM) in Assay buffer\n6. Incubation.#Incubate reagents at room temperature for 30 min, protected from light\n7. Reagent. 1 uL SAV-XL665 (85 nM) acceptor reagent added to respective wells\n8. Centrifuge. Centrifuge plate for 30 s at 1000 RPM\n9. Incubation. Incubate reagents at room temperature for 30 min, protected from light\n10. Detector. Measure Top TR-FRET on EnVision (Eu/APC filter set); calculate ratio Ch1/Ch2\n1. Assay buffer composition.#Phosphate buffered saline (PBS; 10 mM Phosphate, 137 mM NaCl, and 2.7 mM KCl; pH 7.4), 0.05% IGEPAL CA-630\n2. 23nL of […] library compounds (7 plates) or DMSO vehicle control transferred to 9 Greiner white/solid bottom high base, TC plates in 7 interplate 1:5 titrations (see Yasgar, A. et al. 2008) with Pintool. Two of the 9 plates are DMSO-only in compound field at beginning and end of compound library-treated plates.\n10. Detector settings#Mirror = LANCE/DELFIA Dual Enh; Ex. Filter = UV2[TRF] 320; Em. Filter = APC 665; 2nd Em. Filter = Europium 615; Measurement h = 6.5; Ex. light (%) = 100; Delay = […]; Window t = 100 us; No. Seq. windows = 1; Time between flashes = 2000us; No. of flashes = 100; No. of flashes for 2nd detector = 100; Calculation: \"Ratio Ch1/Ch2\"", "values": [{"compound": "NCCc1c[nH]c2ccc(O)cc12", "outcome": "inactive"}, {"compound": "Cn1cnc(CCN)c1", "outcome": "inactive"}, {"compound": "Cc1nccc2c1[nH]c1ccccc12", "outcome": "inactive"}, {"compound": "CC1=NN=C(c2ccc(N)cc2)c2cc3c(cc2C1)OCO3", "outcome": "inactive"}, {"compound": "C[C@@H]1O[C@H](C[N+](C)(C)C)C[C@H]1O", "outcome": "inactive"}, {"compound": "C#CCOC(=O)C1=CCCN(C)C1", "outcome": "inactive"}, {"compound": "O=C(O)[C@@H]1CCN1", "outcome": "inactive"}, {"compound": "CC(=O)NCCc1c[nH]c2ccccc12", "outcome": "inactive"}, {"compound": "CN1C2CCC1CC(OC(=O)c1cc(Cl)cc(Cl)c1)C2", "note": "(stereo not given)", "outcome": "inactive"}, {"compound": "COc1cc(C(O)CN)ccc1O", "note": "(stereo not given)", "outcome": "inactive"}, {"compound": "O=C(Cc1ccc(Cl)c(Cl)c1)N1CCCCC1CN1CCCC1", "note": "(stereo not given)", "outcome": "inactive"}, {"compound": "C[N+](C)(C)CC(=O)O", "outcome": "inactive"}, {"compound": "CN[C@@H]1C[C@@H](c2ccc(Cl)c(Cl)c2)c2ccccc21", "outcome": "inactive"}, {"compound": "CC[C@@H](C(N)=O)N1CCCC1=O", "outcome": "inactive"}, {"compound": "NCCc1c[nH]c2ccccc12", "outcome": "inactive"}, {"compound": "CNCCc1ccc(O)c(O)c1", "outcome": "inactive"}, {"compound": "C[N+]1(C)C2CCC1CC(OC(=O)C(CO)c1ccccc1)C2", "note": "(stereo not given)", "outcome": "inactive"}, {"compound": "C/C=C(/C)C(=O)O[C@H]1C(C)=C2[C@H]([C@@H]1OC(=O)CCCCCCC)[C@@](C)(OC(C)=O)C[C@H](OC(=O)CCC)[C@@]1(O)[C@H]2OC(=O)[C@@]1(C)O", "outcome": "inactive"}, {"compound": "O=C(N[C@H]1CN2CCC1CC2)c1ccc(Cl)cc1", "outcome": "inactive"}, {"compound": "CC(C)NC(C)Cc1ccc(I)cc1", "note": "(stereo not given)", "outcome": "inactive"}, {"compound": "CCCCc1ccc(C(=O)O)nc1", "outcome": "inactive"}, {"compound": "NC(CCP(=O)(O)O)C(=O)O", "note": "(stereo not given)", "outcome": "inactive"}, {"compound": "C=CCN1CC[C@]23CCCCC2[C@H]1Cc1ccc(O)cc13", "note": "(stereo not given in full)", "outcome": "inactive"}, {"compound": "c1ccc2sc(C3(N4CCCCC4)CCCCC3)cc2c1", "outcome": "inactive"}, {"compound": "NCc1cc(=O)[nH]o1", "outcome": "inactive"}, {"compound": "Clc1cnc(Oc2ccc(Oc3ncc(Cl)cc3Cl)cc2)c(Cl)c1", "outcome": "inactive"}, {"compound": "C[C@@H](N)Cc1cnc[nH]1", "outcome": "inactive"}, {"compound": "CCCN(CCC)[C@@H]1CCc2ccc(O)cc2C1", "outcome": "inactive"}, {"compound": "NC(N)=NOCCC(N)C(=O)O", "note": "(stereo not given)", "outcome": "inactive"}, {"compound": "NC1CCc2cc(O)c(O)cc2C1", "note": "(stereo not given)", "outcome": "inactive"}, {"compound": "O=C(O)CC[N+](=O)[O-]", "outcome": "inactive"}, {"compound": "COC(=O)[C@@H](N)CCCN=C(N)N[N+](=O)[O-]", "outcome": "inactive"}, {"compound": "CCCN1CCC[C@H](c2cccc(O)c2)C1", "outcome": "inactive"}, {"compound": "CS(=N)(=O)CC[C@H](N)C(=O)O", "note": "(stereo not given in full)", "outcome": "inactive"}, {"compound": "O=C1CCCN1CC#CCN1CCCC1", "outcome": "inactive"}, {"compound": "S=C(NC1CCCCC1)N1CCC(c2cnc[nH]2)CC1", "outcome": "inactive"}, {"compound": "CCCN1CCO[C@@H]2c3cc(O)ccc3OC[C@H]21", "outcome": "inactive"}, {"compound": "NC(CP(=O)(O)O)C(=O)O", "note": "(stereo not given)", "outcome": "inactive"}, {"compound": "CNCCc1c[nH]c2ccc(O)cc12", "outcome": "inactive"}, {"compound": "O=C(O)Cc1cnc[nH]1", "outcome": "inactive"}]}]}
